Test results from PubChem BioAssay (NCI).
About 83,000 compounds went through this panel and 20% of them were active in at least one assay; those are over-represented in the sample as a whole.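 96-well plates, one dose, 48 hours. Percent growth reported; active if below 10.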 The source made the active and inactive calls.

Legend:
Test in all cases: NCI-60 one-dose screen, 48 h (100 = growth as untreated, 0 = no growth, -100 = all killed)
Conditions in all cases: 10 µM unless noted
HCT-15 colon = test system: HCT-15 colon
HT29 colon = test system: HT29 colon
SNB-75 CNS = test system: SNB-75 CNS
SNB-19 CNS = test system: SNB-19 CNS
U251 CNS = test system: U251 CNS
PC-3 prostate = test system: PC-3 prostate
SK-MEL-5 melanoma = test system: SK-MEL-5 melanoma
UACC-62 melanoma = test system: UACC-62 melanoma
LOX IMVI melanoma = test system: LOX IMVI melanoma
SK-MEL-28 melanoma = test system: SK-MEL-28 melanoma
EKVX NSCLC = test system: EKVX NSCLC
SN12C renal = test system: SN12C renal
UO-31 renal = test system: UO-31 renal
TK-10 renal = test system: TK-10 renal
ACHN renal = test system: ACHN renal
CAKI-1 renal = test system: CAKI-1 renal
A498 renal = test system: A498 renal
CCRF-CEM leukemia = test system: CCRF-CEM leukemia
MOLT-4 leukemia = test system: MOLT-4 leukemia

Measured: growth

CC(=O)OC(C(=O)c1ccccc1)c1ccccc1 (configuration not stated)
inactive: HCT-15 colon 105% | HT29 colon 80.4% | SNB-75 CNS 84.6% | SNB-19 CNS 103% | U251 CNS 106% | PC-3 prostate 89% | SK-MEL-5 melanoma 102% | UACC-62 melanoma 100% | LOX IMVI melanoma 107% | SK-MEL-28 melanoma 107% | EKVX NSCLC 109% | SN12C renal 94.6% | UO-31 renal 75.6% | TK-10 renal 94.6% | ACHN renal 101% | CAKI-1 renal 91.7% | A498 renal 95.9% | CCRF-CEM leukemia 104% | MOLT-4 leukemia 102%

CNC(=O)c1cc(Oc2ccc(NC(=O)Nc3ccc(Cl)c(C(F)(F)F)c3)c(F)c2)ccn1
active: HCT-15 colon -18.1% | HT29 colon -35.2% | SNB-75 CNS -68.8% | SNB-19 CNS 3.52% | U251 CNS -44.4% | PC-3 prostate 3.89% | SK-MEL-5 melanoma -95.9% | UACC-62 melanoma -41.9% | LOX IMVI melanoma -89% | SK-MEL-28 melanoma -53.7% | EKVX NSCLC -3.92% | SN12C renal -40.4% | UO-31 renal -43.1% | TK-10 renal -3.33% | ACHN renal 0.875% | CAKI-1 renal 1.01% | A498 renal -61.7% | CCRF-CEM leukemia 1.42% | MOLT-4 leukemia -7.86%

COc1ccc(/C(C)=C(\c2ccc(Cl)cc2)c2ccc(OCCN3CCCCCC3)cc2)cc1
inactive: HCT-15 colon 26.6% | SNB-75 CNS 74.4% | SNB-19 CNS 64.7% | U251 CNS 42.3% | PC-3 prostate 45.3% | SK-MEL-5 melanoma 48.3% | UACC-62 melanoma 67.8% | LOX IMVI melanoma 35.8% | SK-MEL-28 melanoma 71.6% | EKVX NSCLC 56.7% | SN12C renal 55.3% | UO-31 renal 46% | TK-10 renal 73.8% | ACHN renal 67.3% | CAKI-1 renal 66.6% | A498 renal 78.4% | CCRF-CEM leukemia 43.9% | MOLT-4 leukemia 40.2%
active: HT29 colon 8.63%

O=C1OCC2=C1C(c1cccc(F)c1)c1cc3c(cc1N2CCO)OCCO3 (configuration not stated)
active: HCT-15 colon 9.75% | HT29 colon 4.94% | SK-MEL-5 melanoma 8.33% | CCRF-CEM leukemia 7.52% | MOLT-4 leukemia 7.49%
inactive: SNB-75 CNS 27.3% | SNB-19 CNS 18.6% | U251 CNS 17.8% | PC-3 prostate 24.8% | UACC-62 melanoma 33% | LOX IMVI melanoma 31.4% | SK-MEL-28 melanoma 44.8% | EKVX NSCLC 37.5% | SN12C renal 31% | UO-31 renal 42.1% | TK-10 renal 57.7% | ACHN renal 23.9% | CAKI-1 renal 31.8% | A498 renal 13.4%

C=CCCCOC1[C@H](OCc2ccccc2)C(OCc2ccccc2)C(OC)O[C@@H]1CNC(=O)c1cccc(I)c1 (some centres not stated)
inactive: HCT-15 colon 24.9% | HT29 colon 33.1% | SNB-75 CNS 54.4% | SNB-19 CNS 49.9% | U251 CNS 25.4% | PC-3 prostate 25% | UACC-62 melanoma 30.9% | LOX IMVI melanoma 11.4% | SK-MEL-28 melanoma 70.5% | EKVX NSCLC 36.3% | SN12C renal 38.7% | UO-31 renal 35.4% | TK-10 renal 64.5% | ACHN renal 32.9% | CAKI-1 renal 38.3% | A498 renal 71.2% | CCRF-CEM leukemia 13.8% | MOLT-4 leukemia 20.4%
active: SK-MEL-5 melanoma -6.8%

CN(C)C/C=C/C(=O)Nc1cc2c(Nc3ccc(F)c(Cl)c3)ncnc2cc1O[C@H]1CCOC1
active: HCT-15 colon -6.21% | HT29 colon -2.13% | SNB-75 CNS -1.97% | SNB-19 CNS 8.32% | U251 CNS -3.99% | PC-3 prostate 5.5% | SK-MEL-5 melanoma -81.4% | UACC-62 melanoma -42.3% | LOX IMVI melanoma -73.5% | SK-MEL-28 melanoma -57.5% | EKVX NSCLC 4.87% | SN12C renal 3.6% | TK-10 renal -10.4% | ACHN renal -84.9% | CAKI-1 renal 5.36% | A498 renal -40.4% | CCRF-CEM leukemia 6.13% | MOLT-4 leukemia -13.5%
inactive: UO-31 renal 12.2%

CC(C)CC(=O)Nc1n[nH]c2c1CN(C(=O)C1CCN(C)CC1)C2(C)C
active: HT29 colon -1.54% | SNB-75 CNS -19.8% | U251 CNS 2.91% | SK-MEL-5 melanoma -35.7% | UACC-62 melanoma -19.1% | LOX IMVI melanoma 9.19% | SK-MEL-28 melanoma 9.19% | A498 renal 7.55% | MOLT-4 leukemia 4.42%
inactive: HCT-15 colon 78.8% | SNB-19 CNS 11.5% | PC-3 prostate 16.1% | EKVX NSCLC 57.8% | SN12C renal 19.2% | UO-31 renal 80.9% | TK-10 renal 49.2% | ACHN renal 54.2% | CAKI-1 renal 39.8%

COc1cc2c(cc1OCCCN1Cc3ccc(OCCCCC(=O)N4CCC(CCN5CCCC5)CC4)cc3C1)N=C(N)C21CCCC1
active: HT29 colon 9.48%
inactive: HCT-15 colon 102% | SNB-75 CNS 60.3% | SNB-19 CNS 103% | U251 CNS 79.2% | PC-3 prostate 79.9% | SK-MEL-5 melanoma 55.3% | UACC-62 melanoma 106% | LOX IMVI melanoma 64% | SK-MEL-28 melanoma 97.9% | EKVX NSCLC 96.9% | SN12C renal 95.3% | UO-31 renal 93.7% | TK-10 renal 99.3% | ACHN renal 110% | CAKI-1 renal 93.9% | A498 renal 78.8% | CCRF-CEM leukemia 61.3% | MOLT-4 leukemia 44.8%

CCn1c(-c2nonc2N)nc2c(C#CC(C)(C)O)ncc(OC[C@H]3CCCNC3)c21
inactive: HCT-15 colon 82.4% | HT29 colon 56.2% | SNB-19 CNS 67.8% | U251 CNS 41.8% | PC-3 prostate 56.1% | SK-MEL-5 melanoma 91.7% | UACC-62 melanoma 79.8% | LOX IMVI melanoma 44.1% | SK-MEL-28 melanoma 45.8% | EKVX NSCLC 91.9% | SN12C renal 55.7% | UO-31 renal 50.7% | TK-10 renal 46.2% | ACHN renal 78.4% | CAKI-1 renal 54.5% | A498 renal 42.3% | CCRF-CEM leukemia 28.7% | MOLT-4 leukemia 18.5%
active: SNB-75 CNS 2.75%

Cc1cc(C2(c3ccc(O)c(C)c3)OS(=O)(=O)c3ccccc32)ccc1O
inactive: HCT-15 colon 117% | HT29 colon 115% | SNB-75 CNS 91.6% | SNB-19 CNS 105% | U251 CNS 107% | PC-3 prostate 90.8% | SK-MEL-5 melanoma 103% | UACC-62 melanoma 107% | LOX IMVI melanoma 104% | SK-MEL-28 melanoma 113% | EKVX NSCLC 111% | SN12C renal 101% | UO-31 renal 64.7% | TK-10 renal 111% | ACHN renal 108% | CAKI-1 renal 97.6% | A498 renal 94.2% | CCRF-CEM leukemia 101% | MOLT-4 leukemia 91.1%

C[C@]12O[C@H](C[C@]1(O)CO)n1c3ccccc3c3c4c(c5c6ccccc6n2c5c31)CNC4=O
active: HCT-15 colon -12.4% | HT29 colon -22.5% | SNB-75 CNS -99.4% | SNB-19 CNS -20.6% | U251 CNS -75.1% | PC-3 prostate -31% | SK-MEL-5 melanoma -87% | UACC-62 melanoma -49.9% | LOX IMVI melanoma -70.5% | SK-MEL-28 melanoma -85.9% | EKVX NSCLC -8.26% | SN12C renal -42% | UO-31 renal -63.1% | TK-10 renal -81.5% | ACHN renal -8.21% | CAKI-1 renal -96.5% | A498 renal -96.1% | CCRF-CEM leukemia 0.654% | MOLT-4 leukemia -18%

Cc1ccc(NC(=O)c2ccc(CN3CCN(C)CC3)cc2)cc1Nc1nc(-c2cccnc2)cs1
inactive: HCT-15 colon 16.1% | SNB-75 CNS 64.8% | SNB-19 CNS 46.3% | PC-3 prostate 35.9% | UACC-62 melanoma 58.4% | EKVX NSCLC 48.3% | SN12C renal 74% | UO-31 renal 82.9% | TK-10 renal 88.3% | ACHN renal 48.3% | CAKI-1 renal 78% | A498 renal 64.8%
active: HT29 colon 6.04% | U251 CNS 6.69% | SK-MEL-5 melanoma -0.29% | LOX IMVI melanoma -27.3% | SK-MEL-28 melanoma -10.3% | MOLT-4 leukemia 5.98%

CCN(CC)CCOc1ccc(/C(=C(\C)c2ccc(Cl)cc2)c2ccc(Cl)cc2)cc1
inactive: HCT-15 colon 21.7% | SNB-75 CNS 116% | SNB-19 CNS 79.3% | U251 CNS 54% | PC-3 prostate 70.7% | SK-MEL-5 melanoma 38% | UACC-62 melanoma 88.4% | LOX IMVI melanoma 35.4% | SK-MEL-28 melanoma 75.6% | EKVX NSCLC 88.6% | SN12C renal 76.5% | UO-31 renal 64.8% | TK-10 renal 87.6% | ACHN renal 94.5% | CAKI-1 renal 83.4% | A498 renal 79.6% | CCRF-CEM leukemia 43.1% | MOLT-4 leukemia 50.7%
active: HT29 colon 8.96%

CCN1CCN(Cc2ccc(NC(=O)Nc3nc(-c4cc(OC)c(OC)c(OC)c4)cs3)cc2C(F)(F)F)CC1
active: HCT-15 colon -12.6% | HT29 colon 0.541% | PC-3 prostate 6.09% | SK-MEL-5 melanoma -95.3% | UACC-62 melanoma -68.4% | LOX IMVI melanoma -82.7% | SK-MEL-28 melanoma -51.3% | CCRF-CEM leukemia 0.288% | MOLT-4 leukemia -18.9%
inactive: SNB-75 CNS 24.2% | SNB-19 CNS 33.7% | U251 CNS 15.3% | EKVX NSCLC 26.8% | SN12C renal 28.9% | UO-31 renal 53.2% | TK-10 renal 62.4% | ACHN renal 20.8% | CAKI-1 renal 55.2% | A498 renal 51.6%

CC1(O)CC(c2nc(-c3ccc4ccc(-c5ccccc5)nc4c3)c3c(N)nccn23)C1 (configuration not stated)
active: HT29 colon 5.34% | UO-31 renal 6.56% | A498 renal -3.83%
inactive: HCT-15 colon 21.1% | SNB-75 CNS 32% | SNB-19 CNS 64.7% | U251 CNS 56.7% | PC-3 prostate 35.3% | SK-MEL-5 melanoma 15% | UACC-62 melanoma 39.9% | LOX IMVI melanoma 34.7% | SK-MEL-28 melanoma 40.7% | EKVX NSCLC 58.8% | SN12C renal 41.7% | TK-10 renal 42.6% | CAKI-1 renal 10.1% | CCRF-CEM leukemia 27.1% | MOLT-4 leukemia 12.9%
